RE007 growth inh = less growth of the S. pombe RE007 Vpr strain | S. pombe RE007 Vpr strain, BacTiter-Glo ATP luminescence, 24 h | Potency, µM (doses to about 92.2 µM), for the others: at the highest dose activity change, negative = less growth, most hits filed as inhibitors | actives 0.21% (n = 360,000); active means well fitted falling curve with a large enough effect; inconclusive means small, poorly fitted or top-dose-only effect; inactive means no such curve, though single readings can be large or run the other way; further: potency means the concentration at half of the fitted maximal effect; on the % scale 0 is the no-effect control and ±100 the full control effect; nearly all actives have a fitted effect of over 50% in size
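Fission yeast RE007 carrying one integrated HIV-1 vpr copy, seeded at OD 0.01 in PMG+AL medium with 23 nL pinned compound. Grown 24 h at 30 degrees; viability read by BacTiter-Glo luminescence after 5 min.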
Shiga toxin inh = Shiga toxin inhibition; Vero cells, Shiga toxin protein synthesis inhibition reporter; inhibition, % at 38.7 µM; actives 9.2% (n = 290,000); AID 2315; in the data active means inhibition mostly above about 28%, no sharp cut-off; inactive means mostly below about 43%; further: 0% is about no effect
Cycloheximide cs = counter-screen hit for Shiga toxin inhibitors, cycloheximide. AID 2314. cell reporter, cycloheximide protein synthesis inhibition counterscreen. max response, %. actives 12% (n = 300,000); in the data active means max response mostly above about 13%, no sharp cut-off; inactive means mostly below about 14%; further: read at 38.3 µM for the half of the compounds with a filed dose; 0% is about no effect
Tb PYK inh = inhibitors of Trypanosoma brucei pyruvate kinase; TbPYK enzyme, Kinase-Glo Plus ATP luminescence, 45 min; Potency, µM (series often up to 76.8 µM), for inactives: top-dose activity, negative = inhibition, hits mostly inhibitors; actives 0.12% (n = 410,000); AID 624173; further: potency means the concentration at half of the fitted maximal effect; on the % scale 0 is the no-effect control and ±100 the full control effect; nearly all actives have a fitted effect of over 50% in size
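Quantitative HTS: titrated library compounds versus trypanosomal pyruvate kinase in TEA buffer (pH 7.2) containing KCl, MgCl2, BSA and Tween-20. Reactions were initiated with ADP, 130 uM final. Kinase-Glo Plus luminescence was read after 45 min at RT.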
FBPA Giardia inh = blocks Giardia fructose-bisphosphate aldolase activity | A8B2U2 | purified Giardia FBPA | Potency, µM (top dose mostly 59.6 µM), for inactives: top-dose activity, negative = inhibition, hits mostly inhibitors | actives 0.71% (n = 290,000) | AID 2451; further: potency means the concentration at half of the fitted maximal effect; on the % scale 0 is the no-effect control and ±100 the full control effect; nearly all actives have a fitted effect of over 55% in size
Target sequence (A8B2U2 whole entry, looked up): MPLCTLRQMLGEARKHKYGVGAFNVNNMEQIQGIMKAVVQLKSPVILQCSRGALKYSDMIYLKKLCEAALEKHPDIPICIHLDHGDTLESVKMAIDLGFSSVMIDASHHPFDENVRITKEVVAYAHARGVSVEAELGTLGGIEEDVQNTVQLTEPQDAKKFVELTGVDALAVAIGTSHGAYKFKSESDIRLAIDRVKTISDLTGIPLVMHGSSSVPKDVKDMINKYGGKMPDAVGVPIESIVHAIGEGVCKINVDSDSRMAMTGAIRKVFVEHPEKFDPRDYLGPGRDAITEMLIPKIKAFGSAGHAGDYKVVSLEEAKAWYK
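Giardia FBPA (40 nM reagent) was preincubated 10 min at RT with compound (up to 57.5 uM final), then substrate plus GAPDH/TPI/NAD/arsenate coupling system with diaphorase/resazurin was added; resorufin fluorescence (525/598 nm) was read after 20 min.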
LmPK inhibitor = inhibitors of Leishmania mexicana pyruvate kinase; purified LmPK, Kinase-Glo ATP luminescence, 1 h; actives 0.37% (n = 290,000); AID 1721; Potency, µM (doses to about 57.5 µM), for inactives: top-dose activity change, negative = inhibition, hits mostly inhibitors; Q27686; further: potency means the concentration at half of the fitted maximal effect; on the % scale 0 is the no-effect control and ±100 the full control effect
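0.1 nM LmPK, 0.5 mM PEP, 0.1 mM ADP; 50 mM imidazole pH 7.2, 7 mM MgCl2, 50 mM KCl; 1 h RT. Kinase-Glo luminescence readout, normalized to no-enzyme (full inhibition) and uninhibited wells.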
An asterisk follows results filed as active; ? = inconclusive; / = no result shown; + = active, no number; [ ] = dose if it differs, or a comment. Only a selection was taken, and hits are over-represented in it overall. Unless noted, the call rests on the fitted dose curve; in most records, active means well fitted curve in the direction sought with a large enough effect; inconclusive means small, poorly fitted or top-dose-only effect, or another doubt; inactive means no such curve, though single readings can be large; an effect the other way counts as inactive or inconclusive.

SMILES | RE007 growth inh | Shiga toxin inh | Cycloheximide cs | Tb PYK inh | FBPA Giardia inh | LmPK inhibitor
O=C(Nc1ccccc1Cl)c1cc(=O)c2ccccc2o1 | -13% | / | 30* | -4% | -4% | 6%
CC(C)CNC(=S)NC(=O)c1ccccc1Cl | -19% | 43* | 40* | -3% | 1% | -4%
CCOC(=O)c1cccc(NC(=O)CC(c2ccc(F)cc2)N2Cc3ccccc3C2=O)c1 (configuration not stated) | / | / | / | 4% | / | /
O=C(NC(=S)Nc1nc2ccccc2s1)c1cccs1 | 6% | 74* | 82* | 0% | ? | -5%
CCN1C(=S)SC(=O)C1=C1C=C(C)N(CCOC)C(C)=C1 | / | 107* | 44* | / | -10% | -1%
COc1cc(-c2nc(C(N)=O)c3c(n2)n(-c2cccc(C)c2)c(=O)n3C)cc(OC)c1OC | / | / | / | 3% | / | /
O=C(Cn1ncc2c(Cl)cccc21)NCc1cccc(Br)c1 | / | / | / | -5% | / | /
CC(C)C(=O)Nc1ccc(NC(=O)c2ccccn2)cn1 | -16% | 42* | 27* | -14% | -17% | ?
CC(=O)N/N=C(/C)c1ccc(NC(=O)c2csc(C)c2C)cc1 | -18% | 147* | 40* | -1% | / | 0%
O=C(Nc1ccncc1)c1cccn(Cc2ccccc2)c1=O | 5% | 16 | 10 | 3% | 2% | 3%
CCC(C)(C)NC(=O)C(c1ccccn1)N(C(=O)c1csnn1)c1ccc(C)cc1 (configuration not stated) | 8% | 17 | -1 | 3% | 3% | 7%
COc1cccc(CNC(=O)C2CCC(=O)N(CCc3cccc(F)c3)C2)c1 (configuration not stated) | -1% | 13 | 2 | -10% | / | -3%
CC(=O)C1=C(C)NC(SCC(=O)c2ccccc2)=C(C#N)C1CC(C)C (configuration not stated) | 11% | 32 | 10 | 32µM* | -6% | 5%
Cc1ccccc1NS(=O)(=O)c1cccc(-c2nnc(-c3ccccc3)o2)c1 | -1%[3.69 µM] | -9 | -2 | / | 1% | 7%
CCc1ccc(CNC(=O)c2cnc3sc(N(CC)CC)nn3c2=O)cc1 | / | / | / | -8% | / | /
Cc1ccc(NC(=O)c2ccc(CSc3nnnn3C)cc2)cc1 | 4% | 141* | 37* | 0% | 0% | 4%
Cc1ccc(CSC2=Nc3ccccc3C3=NC(CCC(=O)NCCc4ccccc4)C(=O)N23)cc1 (configuration not stated) | / | / | / | -1% | / | /
Cc1ccc(NC(=O)c2ccc(COc3ccccc3Cl)o2)cc1 | / | / | / | -5% | / | /
CCSc1ncc(Cl)c(C(=O)Nc2nc3ccc(OC)cc3s2)n1 | / | -11 | 19 | -5% | / | /
CCCCNC(=O)COCc1cc(-c2ccc3c(c2)OCO3)on1 | 7% | 47* | 12 | -2% | 2% | 0%
C/C(=N\NC(=O)COc1ccccc1)c1cccs1 | 10% | 70* | 54* | -9% | 2% | 0%
CCCCN(CC)C(=O)CCCn1c(=O)c2cccn2c2ccccc21 | / | / | / | 3% | / | /
N#C/C(=C\c1cccc(OCC(=O)O)c1)c1nc2ccccc2[nH]1 | -3% | 36 | 25* | 0% | ? | -1%
CCc1ccccc1OCC(=O)NC1CCCC1 | 1% | -6 | 0 | 6% | 9% | 1%
CC(C)C[C@@H](C(=O)N[C@@H](Cc1c[nH]c2ccccc12)C(N)=O)N1C[C@]2(CCCN2C(=O)[C@H](Cc2ccccc2)NC(=O)[C@H](Cc2ccccc2)NC(=O)[C@H](CCC(N)=O)NC(=O)[C@H](CCC(N)=O)NC(=O)[C@@H]2CCCN2C(=O)[C@H](CCCCN)NC(=O)[C@@H]2CCCN2C(=O)[C@@H](N)CCCNC(=N)N)CC1=O | / | -9 | -4 | / | 4% | /
SMILES | RE007 growth inh | Shiga toxin inh | Cycloheximide cs | Tb PYK inh | FBPA Giardia inh | LmPK inhibitor
CN(C)c1ccc(/C=C/C=C2/C(=O)NC(=O)N(c3ccccc3)C2=O)cc1 | -21% | 12 | -2 | ? | -21% | 13µM*
CCOC(=O)c1sc2nc3n(c(=O)c2c1C)CCCCC3 | 1% | 103* | 47* | 4% | 5% | -7%
COc1cccc(C(=O)/C=C/Nc2ccc(NC(C)=O)cc2)c1 | -14% | 60 | 42* | -18% | 0% | ?
CCC(=O)Nc1ccc(NC(=O)C23CC4CC(CC(C4)C2)C3)cn1 | / | 34 | 14 | -1% | -11% | 2%
O=C(NCc1ccccc1Cl)NCc1noc2ccccc12 | / | / | / | -4% | / | /
CCCC(=O)N(C)c1nnc(-c2ccc(OC)cc2)s1 | / | 46 | 13* | -6% | 2% | -3%
Cc1ccc(-c2oc3ccccc3c(=O)c2O)cc1 | -11% | 9 | 14* | -3% | -2% | 1%
CCC1CSC(=Nc2ccc(C)cc2)N1C(=O)CN1C(=O)NC2(CCCC2)C1=O (configuration not stated) | 1% | 74* | 34* | 3% | -2% | 1%
CC(=O)n1cc(/C=N/NC(=O)c2ccccc2Cl)c2ccccc21 | 14% | 8 | 1 | 0% | -2% | 0%
COc1cc(/C=N/NC(=O)NC23CC4CC(CC(C4)C2)C3)ccc1OCC(N)=O | 6% | -5 | -1 | -3% | 7% | 2%
CCC(=O)Nc1sc(C(=O)OC)c(C)c1C(=O)OC | -4% | 12 | -5 | -16% | 4% | 2%
Cc1ccc(-c2cc3nc(-c4ccccc4)cc(N4CCOCC4)n3n2)cc1 | -12% | 12 | 23* | 2% | -2% | 7%
CC(=O)Nc1ccccc1C(=O)OCC(=O)c1ccc2ccccc2c1 | 0% | 76* | 28* | 6% | / | 4%
CNC(=O)/C(C#N)=C/c1ccc(-c2ccc(OC)cc2[N+](=O)[O-])o1 | -2% | 27* | 56* | 0% | -1% | 7%
O=C(Nc1ccc2c(c1)OCO2)C1CC(c2ccccc2O)=NO1 (configuration not stated) | 89% | 103 | + | 0% | 6% | 0%
CN1CCN(C(=O)CSc2nc3ccc(NC(=O)c4ccccc4F)cc3s2)CC1 | 6% | 24 | 14* | -2% | 0% | -1%
Cc1ccc2cc(-c3noc(C(C)(C)C)n3)c(=O)[nH]c2c1 | 25% | 2 | -1 | -7% | 1% | 0%
C=C1c2cccc(O)c2C(O)=C2C(=O)[C@@]3(O)C(O)=C(C(N)=O)C(=O)[C@@H](N(C)C)[C@@H]3[C@@H](O)[C@H]12 | / | / | / | -15%[33.2 µM] | ? | /
Cc1cc(=O)[nH]c(N/N=C/c2ccc(-c3ccc([N+](=O)[O-])cc3)o2)n1 | -5% | 36 | 12* | -8% | -16% | -3%
c1ccc(C(Cc2nc(-c3ccncc3)no2)c2ccccc2)cc1 | 11% | -5 | -2 | -2% | -1% | 6%
COc1cc2c(=O)c(C(=O)c3ccc(C)c(C)c3)cn(Cc3ccccc3F)c2cc1OC | / | / | / | 8% | / | /
COc1ccnc(Oc2ccc(F)cc2)c1C#N | -6% | 18 | -3 | -2% | 0% | 2%
Cc1ccc(C(=O)Nc2ccc(NC(=O)c3ccco3)c(C)c2)cc1 | 29% | 49* | 31* | -1% | 1% | 3%
C/C(=N/N=C(/N)SCc1ccccc1)C(C)(C)C | -7% | 37 | 27* | -13% | -10% | -1%

Screening results from PubChem BioAssay.
